# Reference: the supplement of paper PMC6555819
# System: PXR:RXRa (NR concentration 270 nM, RXRa partner concentration 90 nM)
# Assay: PBM binding z-score (relative to random genomic background probes); higher = stronger binding; sequences stand for … in GC…GCGATTGACAGCGTAGAATGAAGG
# Outline: (§1)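 Scanned fluorescence from custom Agilent 4×180K protein-binding microarrays was regression-normalized. Binding z-scores use random background probes as reference. Ligand-free nuclear receptor dimers were incubated on the arrays for 1 h and detected with antibodies against each partner (one per run).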
row,Sequence,PBM binding z-score
1,CCACGGAGGACAGAAGGTCAGAGCTGTCCGCTTT,1.56
2,ATCTCGAGGTAAAGTTCAGTGAAAGATCGATAGA,2.17
3,CCAGACAGGTGTAAGGTAACTCAGTCTGGTACGC,-0.318
4,CGAACTAGGTCATCCAGGACAGTGTATACATTGA,2.03
5,CGAACTAGGTCATCCAGGGCAGTGAATACATTGA,2.66
6,GCTTTCGGGTCAAAGGTTATAGCATGAATAGAAT,5.89
7,GCGACTGGGGTAAAGCAGGTTACCATAAGGTTGG,0.651
8,AGAATGAGGTTATGAAGATCAGGGAATTGCGGTC,1.18
9,GGAACGAGGGAAAAGTTGATAGCATCTGTCGACG,-0.557
10,ATATGTAGGTTAGCTGGGTTCATTCAGACTAGGC,6.34
11,AGAATGAGGTTATAAGTAGATCAGGGAAGAAAGT,1.47
12,TCTAGCAGGCCAAAGGGTCACTCAAGAGGTACGG,2.95
13,GCGACTGGGGCAAAGCAAGTTACCATAAGGTTGG,-0.0344
14,GTACCAAGGTGAATAGGACGTTGATGAGTAGGCG,-0.246
15,TCAAGTAGGTTACCAATGGGGCATTCAGCTTTCT,0.326
16,TCATATAGGTACTACAGGTGAAAGTCGGCATCTA,0.663
17,TCATATAAGTAAACAGGTGAAAGTCCGTAAGTTA,1.09
18,TCATGTAGGTAAATGCTAGGTGAAAGTCCGATCT,0.502
19,CCTTACGGGTCACGAGGTTATAGGACGACGAGCG,4.53
20,ATATCAAGGTGATCGTGAGGTCGTTGATACTAAC,3.24

row,Sequence,PBM binding z-score
1,TAGCCTAGGTCATGCGGGCCACTATAGTGTCGGC,1.69
2,GTACCAAGGTGAAGAGGTCGTTGATGAGTAGGCG,2.15
3,CCTAGTTGGTCAAAGTCACACACGCTATAGGTAC,0.0775
4,TCTTGTAGATCAAGCACGTTAAGAAAGCCTGAGT,0.445
5,TTACCAAGGTGAGAGGTCGTTGATGCACGCCTTG,2.47
6,TCTTGTAGATCAAAGGCTAAGAAAGCCGAAGCCT,-0.183
7,TAGCCTAGGTCAGAACGGGCCAGTATACGCTATA,0.457
8,ATCGAAAGGTCGAAGGCGAGTATACCCACCCGAA,2.14
9,CCTAGCAAGCCAATCTGGGTCACTCAAGGCTTGA,0.841
10,CCGAGTTGGTCAGGAGGTCACACACCGGATATGA,4.53
11,AGAGACAGGTGAGTGAAGGTAACTCAGCTGGACG,0.0989
12,GCTCGGCGGACAAGGTCAGAGCTTTGTCCGTAGA,1.55
13,ACTAGCAGGCCAAGTTTGGGCCACTCAAACAAAG,-0.855
14,ACTAGCAGGCCAAGTTTGGGTCACTCAGACAAAG,0.515
15,CCTTACGGGTCACTCCAGGGTATAGCATCGGAGT,3.89
16,GGAACGAGGGCAATTTGATAGCAGAGTTTGATGG,0.484
17,CGTCCAAGGTCATAGGAGGTCAGTTAAGACAGAT,6.47
18,CGTCCAAGGTGAGCAGGTCAGTGAAAGCGACGTG,0.116
19,GCTAGTTGGTCAGTAAAAGGTCACACATCGGTCG,4.7

# System: PXR homodimer (NR concentration 270 nM)
# Assay: as above
# Outline: as §1
row,Sequence,PBM binding z-score
1,CCACGGAGGACAGAAGGTCAGAGCTGTCCGCTTT,-0.17
2,ATCTCGAGGTAAAGTTCAGTGAAAGATCGATAGA,1.44
3,CCAGACAGGTGTAAGGTAACTCAGTCTGGTACGC,-0.0688
4,CGAACTAGGTCATCCAGGACAGTGTATACATTGA,1.29
5,CGAACTAGGTCATCCAGGGCAGTGAATACATTGA,1.95
6,GCTTTCGGGTCAAAGGTTATAGCATGAATAGAAT,0.475
7,GCGACTGGGGTAAAGCAGGTTACCATAAGGTTGG,-0.238
8,AGAATGAGGTTATGAAGATCAGGGAATTGCGGTC,0.111
9,GGAACGAGGGAAAAGTTGATAGCATCTGTCGACG,-0.343
10,ATATGTAGGTTAGCTGGGTTCATTCAGACTAGGC,7.23
11,AGAATGAGGTTATAAGTAGATCAGGGAAGAAAGT,0.923
12,TCTAGCAGGCCAAAGGGTCACTCAAGAGGTACGG,-0.0548
13,GCGACTGGGGCAAAGCAAGTTACCATAAGGTTGG,-0.458
14,GTACCAAGGTGAATAGGACGTTGATGAGTAGGCG,-0.00267
15,TCAAGTAGGTTACCAATGGGGCATTCAGCTTTCT,-0.278
16,TCATATAGGTACTACAGGTGAAAGTCGGCATCTA,0.0757
17,TCATATAAGTAAACAGGTGAAAGTCCGTAAGTTA,0.507
18,TCATGTAGGTAAATGCTAGGTGAAAGTCCGATCT,0.512
19,CCTTACGGGTCACGAGGTTATAGGACGACGAGCG,0.176
20,ATATCAAGGTGATCGTGAGGTCGTTGATACTAAC,1.18

row,Sequence,PBM binding z-score
1,TAGCCTAGGTCATGCGGGCCACTATAGTGTCGGC,-0.634
2,GTACCAAGGTGAAGAGGTCGTTGATGAGTAGGCG,0.607
3,CCTAGTTGGTCAAAGTCACACACGCTATAGGTAC,0.736
4,TCTTGTAGATCAAGCACGTTAAGAAAGCCTGAGT,-0.148
5,TTACCAAGGTGAGAGGTCGTTGATGCACGCCTTG,0.681
6,TCTTGTAGATCAAAGGCTAAGAAAGCCGAAGCCT,-0.625
7,TAGCCTAGGTCAGAACGGGCCAGTATACGCTATA,-0.462
8,ATCGAAAGGTCGAAGGCGAGTATACCCACCCGAA,-0.132
9,CCTAGCAAGCCAATCTGGGTCACTCAAGGCTTGA,-0.371
10,CCGAGTTGGTCAGGAGGTCACACACCGGATATGA,1.31
11,AGAGACAGGTGAGTGAAGGTAACTCAGCTGGACG,0.169
12,GCTCGGCGGACAAGGTCAGAGCTTTGTCCGTAGA,-0.547
13,ACTAGCAGGCCAAGTTTGGGCCACTCAAACAAAG,-0.899
14,ACTAGCAGGCCAAGTTTGGGTCACTCAGACAAAG,-0.504
15,CCTTACGGGTCACTCCAGGGTATAGCATCGGAGT,0.022
16,GGAACGAGGGCAATTTGATAGCAGAGTTTGATGG,0.475
17,CGTCCAAGGTCATAGGAGGTCAGTTAAGACAGAT,4.13
18,CGTCCAAGGTGAGCAGGTCAGTGAAAGCGACGTG,-0.516
19,GCTAGTTGGTCAGTAAAAGGTCACACATCGGTCG,1.49
